Sampled rows, rich in hits. Any-hit rate of the full collection: about 1.1%.
VLA-4 inh – inhibition in a human VLA-4 binding assay | actives 0.2% (n = 330,000) | VLA-4 expressing cells, ligand binding flow cytometry | AID 2557 | P13612 | inhibition, % (about 7 µM as worked out from the volumes in the protocol); in the data active = inhibition above about 50%
AI-2 QS modul – Vibrio harveyi AI-2 quorum sensing modulation; activity change, % at 7.5 µM; Vibrio harveyi JMH597 AI-2 luminescence/OD600 ratio, 9 h; active compounds read low; strain lacks LuxN and CqsS sensors; 0 = neutral-control median; actives 0.4% (n = 300,000); in the data active = activity change below about -75%, passing the limit was not always enough; inconclusive = no clear call, values can overlap the other calls;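 also: luminescence divided by OD600 gain over 9 h not by final OD600 alone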
NTR1 ag – NTR1 (human) agonism. NTR1-U2OS beta-arrestin-GFP spot imaging, agonist mode. activation, % at 20 µM. actives 0.17% (n = 330,000). AID 493036;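 active = activation at or above 40% of the spot to cytoplasm intensity ratio, with at least 20 cells analyzed; inconclusive = wells under 20 cells, flagged as cytotoxic or low count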
Target sequence (P30989 whole entry, looked up): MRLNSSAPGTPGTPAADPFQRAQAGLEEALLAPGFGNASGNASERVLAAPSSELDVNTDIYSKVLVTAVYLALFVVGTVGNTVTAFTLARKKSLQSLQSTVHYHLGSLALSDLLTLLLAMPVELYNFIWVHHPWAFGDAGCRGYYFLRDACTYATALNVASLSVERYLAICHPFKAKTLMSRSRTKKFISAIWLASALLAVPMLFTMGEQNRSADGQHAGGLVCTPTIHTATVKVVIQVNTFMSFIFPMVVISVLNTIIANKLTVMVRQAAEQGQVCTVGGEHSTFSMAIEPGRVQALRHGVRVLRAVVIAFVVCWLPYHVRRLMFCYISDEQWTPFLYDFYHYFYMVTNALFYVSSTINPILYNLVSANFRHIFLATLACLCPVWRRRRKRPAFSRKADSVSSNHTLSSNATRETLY
Pemphigus Ab inh – blocks pemphigus antibody binding to human desmoglein-3; P32926; DSG3-coupled beads, scFv-anti-DSG3-GFP binding, flow cytometry; active compounds read low; binding (percent of control), % at 10 µM; actives 0.48% (n = 310,000); AID 588358;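 active = binding more than 3 SD below its plate's average and above zero; inconclusive = below that plate limit but binding exactly zero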;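 also: hits lower antibody fragment binding to DSG3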
A number is an active result; – = inactive; ? = inconclusive; · = no result shown.

SMILES | VLA-4 inh | AI-2 QS modul | NTR1 ag | Pemphigus Ab inh
O=C(CCC(=O)NNC(=O)COc1ccc(Br)cc1)NCc1ccccc1 | – | – | – | 1.9
CCN1C(=O)[C@H]2[C@@H](c3ccc(-c4ccc(F)cc4)c(OC)c3)N[C@@](Cc3ccccc3)(C(=O)OC)[C@H]2C1=O | – | · | – | –
C[C@H]1c2cccc(O)c2C(O)=C2C(=O)[C@]3(O)C(O)=C(C(N)=O)C(=O)[C@@H](N(C)C)C3[C@@H](O)C21 (stereo partly specified) | – | -120 | – | –
CCCOc1ccc(/C=C2/C(=O)ON=C2C)cc1OCC | – | – | – | –
CCC(=O)Nc1ccc(C(=O)n2ccc(C)n2)cc1 | – | – | – | –
C[C@@H]1CCCCO[C@@H](CN(C)C(=O)c2ccncc2)[C@@H](C)CN([C@H](C)CO)C(=O)c2cc(N(C)C)ccc2O1 | · | · | · | –
O=C(O)CCN1C(=O)/C(=C2\C(=O)N(Cc3ccccc3Cl)c3ccccc32)SC1=S | – | – | – | –
Cc1cc(C(=O)N2CCN(c3ccc([N+](=O)[O-])cc3)CC2)co1 | – | – | – | –
CCOC(=O)CCCN1CC(O)=C(c2nc(-c3ccc(Cl)cc3)cs2)C1=N | – | – | – | 95.7
Cc1ccc(C(C#N)=Cc2ccc3c(c2)OCO3)cc1 | · | · | · | –
Cc1ccc(C(=O)NNC(=O)c2csc(N3CCOCC3)n2)o1 | – | – | – | 95.7
Cc1cc2cc(CNC(=S)NC3CCCCC3)ccc2[nH]1 | – | – | – | –
CC(C)(C)c1ccc(NC(=O)c2ccc3c(c2)S(=O)(=O)c2ccccc2C3=O)cc1 | – | – | – | –
Clc1ccc(-c2ccc(C=Nc3ccc(N4CCOCC4)cc3)o2)cc1 | – | – | – | –
COc1ccccc1NS(=O)(=O)c1cccc(NS(=O)(=O)c2cc(C(=O)O)ccc2Cl)c1 | · | · | · | –
O=[N+]([O-])c1ccc(Cl)c(-c2ccc(/C=N/n3cnnc3)o2)c1 | – | – | – | –
COc1ccc(/C=C/C(=O)c2cc3cccc(OC)c3oc2=O)cc1 | – | – | – | 100.0
Cc1cccc(OCC(=O)NCc2nc(-c3ccccc3)no2)c1 | – | – | – | –
CCCCCn1c(=O)[nH]c2c(c1=O)CCC2 | – | – | – | -1.0
O=C(CCN1C(=O)c2cccc([N+](=O)[O-])c2C1=O)NC1CCCCCC1 | – | · | – | –
S=C(NCc1ccccc1)Nc1cccc(Cl)c1 | – | -78 | – | –
O=C(COc1ccc(Cl)cc1)NCCNc1ccc([N+](=O)[O-])cc1 | – | – | – | 71.5
COc1cccc(C(=O)Nc2nnc(-c3ccc(F)cc3)o2)c1 | – | -88.2 | – | –
COc1ccc(C(=O)N(CC2CCCO2)C(C(=O)NCCC(C)C)c2ccc(C)cc2)cc1OC (stereo unspecified) | – | – | – | 87
Nc1sc(-c2ccccc2)n[n+]1Cc1cccc2cccnc12 | – | -88 | – | –
SMILES | VLA-4 inh | AI-2 QS modul | NTR1 ag | Pemphigus Ab inh
Cc1[nH]n(-c2ccccc2)c(=O)c1N=Nc1ccccc1 | – | – | – | –
Cc1ccccc1C(=O)N/N=C/c1ccc([N+](=O)[O-])s1 | – | -76.4 | – | –
Cc1ccc(S(=O)(=O)N(C)c2ccc(C(=O)N(C)Cc3nc4ccccc4c(=O)[nH]3)cc2)cc1 | · | · | – | –
C/C(=N\NC(=O)Cc1ccc(Cl)cc1)c1cccnc1 | – | – | – | –
Cc1ccc(N/C=C/C(=O)c2ccc(C)cc2)cc1 | – | – | – | –
O=C(NC(=S)NCc1ccccc1)C1CC1 | – | – | – | 25
COc1ccc2cc3c(N)nn(C(=O)c4ccc(F)cc4)c3nc2c1 | – | – | – | 62
Cc1ccc([C@@H]2CC(=O)[C@@H]3CN(S(=O)(=O)c4ccc(C)cc4)[C@H](c4ccc(Cl)cc4)C[C@@H]3N2S(=O)(=O)c2ccc(C)cc2)cc1 | · | · | · | –
O=C(NCCCN1CCOCC1)c1cc2nc(-c3ccco3)cc(C(F)(F)F)n2n1 | – | – | – | 33
COc1ccc(NC(=O)c2ccc3c(c2)C(=O)N(Cc2ccncc2)C3=O)cc1S(N)(=O)=O | – | · | – | 69.4
CCCCn1c(N)c(N(CC(C)C)C(=O)CCN2C(=O)C3CC=CCC3C2=O)c(=O)[nH]c1=O (stereo unspecified) | · | · | · | –
COc1ccc(Oc2cc(Cl)nc(N)n2)cc1 | – | – | – | –
COc1cc(NC(=O)CNC(=O)Cn2cnc3sc(C)c(C)c3c2=O)cc(OC)c1OC | · | · | · | –
Cc1ccnc(NC(=O)c2ccc([N+](=O)[O-])o2)c1 | – | -252 | – | –
Cc1nc(CC(=O)N/N=C/c2ccc(OCC(=O)O)cc2)cs1 | – | – | – | –
COc1cc(/C=C/C(=O)OCC(=O)Nc2cc(S(=O)(=O)N3CCCC3)ccc2Cl)cc(OC)c1OC | – | · | – | –
O=C(CS(=O)(=O)Cc1ccccc1)c1ccccc1 | · | · | · | –
CO[C@H]1C=CO[C@@]2(C)Oc3c(C)c(O)c4c(O)c(c(C=NN5CCN(C)CC5)c(O)c4c3C2=O)NC(=O)C(C)=CC=C[C@H](C)[C@H](O)[C@@H](C)[C@@H](O)[C@@H](C)[C@H](OC(C)=O)[C@@H]1C | – | -119.1 | – | –
COc1ccc(S(=O)(=O)NCc2cc(=O)n(C)c(=O)n2C)cc1C | – | – | – | –
COCCCNC(=O)CCn1c(=O)c2ccccc2n(CC(=O)NCCC2=CCCCC2)c1=O | – | – | – | 68
O=C(CCC(=O)N(CC(=O)NC1CCCCC1)c1ccc(F)cc1)Nc1ccccn1 | – | – | – | –
COc1ccc(NC(=O)CN2C(=O)/C(=C3\SC(=S)N(CCC(=O)O)C3=O)c3ccccc32)cc1 | – | – | – | 82
Cc1ccc(NC(=O)NCc2ccc3[nH]c(C)cc3c2)cc1 | – | – | – | 86.6
Cc1nn(C)cc1CN(C)C(=O)C1CCC(=O)N(CCc2cccc(F)c2)C1 (stereo unspecified) | · | · | · | –
CC(=O)Nc1ccc(Cl)c(C(N)=O)c1 | – | – | – | –
SMILES | VLA-4 inh | AI-2 QS modul | NTR1 ag | Pemphigus Ab inh
C[C@@H]1CN([C@@H](C)CO)C(=O)CCCn2nncc2CO[C@H]1CN(C)C(=O)c1ccc2ccn(C)c2c1 | · | · | · | –
CC1C(c2ccccc2)=Nn2c(=O)n(-c3ccccc3)c(=O)n21 (stereo unspecified) | · | · | · | –
CCOC(=O)Nc1ccc(OC(=O)Oc2ccc(NC(=O)OCC)cc2)cc1 | · | · | · | 77.8
Cc1ccc([C@@H]2CC(=O)[C@@H]3CN(S(=O)(=O)c4ccc(C)cc4)[C@H](c4cccc(Cl)c4)C[C@@H]3N2S(=O)(=O)c2ccc(Cl)cc2)cc1 | · | · | · | –
Cc1ccc(NS(=O)(=O)c2cccc(C(=O)Nc3cccnc3)c2)c(C)c1 | – | · | – | –
Cc1ccc(-n2sc3cc(F)ccc3c2=O)c(C)c1 | · | · | · | 62.5
CCCCOc1ccc(C(C)NC(=O)CCS(=O)(=O)Cc2ccccc2Cl)cc1 (stereo unspecified) | · | – | – | 13
Cc1ccc(N=Nc2c(N)n(-c3ccccc3)[nH]c2=O)cc1 | – | – | – | -0.7
CCOC(=O)c1ccc(NC(=O)NC2=NCCS2)cc1 | · | · | · | –
O=C(Nc1ccc(N2CCOCC2)cc1)c1ccc2nc(-c3ccco3)c(-c3ccco3)nc2c1 | – | – | – | 2.0
COc1cc(OC)cc(C(=O)NN(CCC#N)C2=NS(=O)(=O)c3ccccc32)c1 | – | – | – | –
COc1cc(N2C(=O)C=CC2=O)c(OC)cc1Cl | – | -92 | – | –
O=c1oc(-c2cccnc2)nc2ccccc12 | – | – | – | 77.3
COc1ccccc1NC(=O)N(C)C[C@@H]1OCc2cnnn2CCCC(=O)N([C@@H](C)CO)C[C@H]1C | · | · | · | –
COC(=O)C1=C(C)Nc2nnnn2C1c1ccccc1Cl (stereo unspecified) | – | – | – | –
NC(=O)c1ccccc1N/C=C/C(=O)c1ccco1 | – | – | – | –
O=C(NCCOc1ccccc1)c1cc(C(=O)NCCOc2ccccc2)cc([N+](=O)[O-])c1 | – | -97.2 | – | –
